Source: PubChem
The sample as a whole holds a higher share of hits than the screen did.
PLAP activator: PLAP enzyme activators, biochemical, luminescence, HTS; activation fold at 20 µM; 96,000 tested, 1.2% active; Alkaline phosphatase, placental type (Homo sapiens), P05187; purified PLAP enzyme, luminescent substrate read-out; stronger effect = higher value; in the data active means activation fold above about 2
Candida biofilm: clotrimazole potentiators killing Candida biofilms, primary screen, with clotrimazole, Alamar Blue; 85,000 tested, 0.14% active; C. albicans biofilm + clotrimazole; AID 834, 2007; inhibition, % at 6 µM;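 active means inhibition above 20%; inactive means inhibition below 20%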;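 further: preformed 24 hr biofilms exposed to compound for 48 hr; 0% = biofilm without compound and 100% = blank killed by clotrimazole plus chlorhexidine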
DAT uptake mod: changed hDAT dopamine uptake under cocaine IC80, either direction, primary screen, cocaine antagonist project, cell-based, LLC-PK1 hDAT, [14C]-dopamine uptake, MLSMR; Sodium-dependent dopamine transporter (Homo sapiens), Q01959; LLC-PK1 hDAT cells, [14C]-dopamine uptake with cocaine IC80; actives deviate in either direction; 110,000 tested, 1.3% active; B-score at 10 µM;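 active means Z score or B-score, a plate-position-corrected score, falls beyond the plate's 99.7% confidence bounds, in either direction; inactive means both scores lie inside the 99.7% bounds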;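 further: scored against the spread of the other compound wells on the same plate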
TNAP act DEA: human TNAP enzyme activators, primary screen, biochemical, luminescent, intermediate phosphate acceptor level. Alkaline phosphatase, tissue-nonspecific isozyme (Homo sapiens), P05186. purified TNAP, CDP-star luminescence, 100 mM DEA, 30 min; stronger effect = higher value; scale: 0 levamisole-inhibited, 1 vehicle-only enzyme. activation factor at 20 µM. 64,000 tested, under 10 active. AID 813, 2007;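 active means activation factor of at least 2 at 20 µM, relative to controls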
D1 allo mod: D1 CRE-luciferase signal change, two-sided – cell-based, HEK293 D1, dopamine EC30, D1 allosteric modulator project, primary screen. D(1A) dopamine receptor (Homo sapiens), P21728. dopamine EC30 potentiation; actives deviate in either direction. B-score at 10 µM. 58,000 tested, 5.9% active. AID 641, 2007;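 active means luminescence count or its row- and column-corrected plate score outside the 99.7% band of the plate's sample wells, on either side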
HePTP inh: inhibitors of human HePTP phosphatase, primary screen, biochemical, absorbance, leukemia target; Tyrosine-protein phosphatase non-receptor type 7 (Homo sapiens), P35236; recombinant HePTP phosphatase activity, OD absorbance; inhibition, % at 20 µM; 110,000 tested, 0.64% active; AID 521, 2006; in the data active means inhibition above about 50%;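 further: plate controls were vehicle for no effect and reference inhibitor for full effect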
Target sequence (P35236 whole entry, looked up): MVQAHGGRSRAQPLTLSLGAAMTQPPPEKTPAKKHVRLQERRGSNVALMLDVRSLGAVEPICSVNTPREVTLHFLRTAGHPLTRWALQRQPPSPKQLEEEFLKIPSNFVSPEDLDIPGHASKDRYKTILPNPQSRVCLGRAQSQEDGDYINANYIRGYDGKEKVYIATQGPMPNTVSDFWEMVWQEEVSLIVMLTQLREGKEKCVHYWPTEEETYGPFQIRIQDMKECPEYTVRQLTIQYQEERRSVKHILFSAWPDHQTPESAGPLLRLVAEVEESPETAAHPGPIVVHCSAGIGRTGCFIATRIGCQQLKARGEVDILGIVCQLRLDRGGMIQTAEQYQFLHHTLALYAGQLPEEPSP
The depositor's hits bear a star.

For O=C(Nc1c[nH]c(=O)[nH]c1=O)c1ccc(-c2ccccc2)cc1 the results were HePTP inh 8.
CC(C)CNc1ncnc2c1sc1nc(N3CCOCC3)c3c(c12)CC(C)(C)OC3 was read as PLAP activator 1.2 and DAT uptake mod -0.0083.
Screening CCOc1ccc(OCc2cccc(C(=O)O)c2)cc1 returned PLAP activator 1.1, DAT uptake mod -0.33, TNAP act DEA 0.9, D1 allo mod -4.5* and HePTP inh 4.
Screening O=C(Cc1c(O)c2ccccc2[nH]c1=O)N1CCOCC1 returned HePTP inh 4.
For Cc1ccc(C23CC4CC(CC(NC(=O)NC(C)(C)CO)(C4)C2)C3)cc1 the results were PLAP activator 2.3*, Candida biofilm 2 and DAT uptake mod -1.2.
`CCOC(=O)Cn1cc(C=O)c2ccccc21` gave PLAP activator 0.9, Candida biofilm -3 and DAT uptake mod -10*.
Screening CCn1c(=NC(=O)c2ccc(S(=O)(=O)N3CCOCC3)cc2)sc2cccc(OC)c21 returned PLAP activator 1.2, Candida biofilm 3, DAT uptake mod -0.073, TNAP act DEA 0.9, D1 allo mod 0.56 and HePTP inh 11.
`Cn1c(CCCNC(=O)c2ccccc2)nc2ccccc21` gave PLAP activator 1.1, Candida biofilm -2, DAT uptake mod -0.81, TNAP act DEA 0.9, D1 allo mod -3.5* and HePTP inh 9.
`COc1ccccc1NC(=O)c1cc(I)ccc1Cl` gave HePTP inh -8.
Screening CCC(C(=O)N1CCN(c2ccc(F)cc2)CC1)c1ccccc1 (stereo not drawn) returned HePTP inh 1.
Screening CC(=O)c1cccc(N2C(=O)C3C4C=CC(C4=C(C)C)C3C2=O)c1 (stereo not drawn) returned HePTP inh -6.
`CCOC(=O)CCn1nnc(N)n1` gave PLAP activator 0.8, Candida biofilm 5, DAT uptake mod -0.066, TNAP act DEA 1, D1 allo mod -4.2* and HePTP inh -2.
Screening CC(C)(C)N1C(=O)Cc2c1nc(N)c1c(N)nc(N3CCCCC3CO)c(C#N)c21 (stereo not drawn) returned PLAP activator 1.3, Candida biofilm -3, DAT uptake mod -4.2*, TNAP act DEA 0.9, D1 allo mod -0.24 and HePTP inh 6.
`COc1cc(/C=N/Nc2nc3ccccc3o2)cc(OC)c1O` gave PLAP activator 2.3*, Candida biofilm 6 and DAT uptake mod -1.4.
`c1cnc(SCCOc2ccc3c(c2)CCC3)nc1` gave PLAP activator 0.8, Candida biofilm 46* and DAT uptake mod -0.57.
`c1csc(-c2csc(-c3nc(-c4cccs4)cs3)n2)c1` gave HePTP inh -5.
For CCCNC(=O)c1c(NC(=O)c2cccc(C)c2)sc2c1CCCC2 the results were HePTP inh 7.
Screening CC1Cn2c(nc3sc4c(c3c2=O)CC(C)(C)OC4)N1CCO (stereo not drawn) returned HePTP inh 14.
For COCc1cc(=O)[nH]c2cc(NC(=O)C(C)(C)CCl)c(C)cc12 the results were PLAP activator 0.9 and DAT uptake mod -7.8*.
For COc1ccc(/C(O)=C2/C(=O)C(=O)N(CCCC(=O)O)C2c2ccc(OC)c(OC)c2)cc1 (stereo not drawn) the results were PLAP activator 1.2, Candida biofilm 9, DAT uptake mod -1.1, TNAP act DEA 0.9, D1 allo mod 0.0062 and HePTP inh 4.
COC(=O)c1[nH]c2ccc(C)cc2c1NC(=O)CCN1CCN(C2CCCCC2)CC1 was read as PLAP activator 1.6, Candida biofilm 6, DAT uptake mod -0.017, TNAP act DEA 1, D1 allo mod -0.2 and HePTP inh 3.
`Oc1c(Br)cc(/C=N/Nc2nnc3c(n2)[nH]c2ccccc23)c(O)c1Br` gave HePTP inh 6.
`Cc1cc(C(c2ccc(C)o2)c2ccc(C)o2)c(O)c([N+](=O)[O-])c1` gave PLAP activator 1, Candida biofilm 78* and DAT uptake mod -1.2.
Screening COc1ccc(NC(=O)c2cc(Cl)ccc2OC)c([N+](=O)[O-])c1 returned HePTP inh 0.
For NC(=O)C1CCN(C(=O)c2cccc(C#Cc3ccccc3)c2)CC1 the results were HePTP inh -14.
Screening CCCc1cc(=O)[nH]c(SCC(N)=O)n1 returned PLAP activator 0.8, Candida biofilm 6, DAT uptake mod -0.67, TNAP act DEA 0.9, D1 allo mod -0.81 and HePTP inh 7.
Screening O=S(=O)(Nc1nc2ccccc2s1)c1ccc(Br)s1 returned PLAP activator 1.4, Candida biofilm 6, DAT uptake mod -3.9*, TNAP act DEA 0.9, D1 allo mod -1.1 and HePTP inh 2.
`Cc1ccc(OCC(=O)NNC(=O)c2cccc(F)c2)c(C)c1` gave HePTP inh 3.
Screening CCn1nc(NC(=O)c2ccccn2)c2cc3cc(C)ccc3nc21 returned PLAP activator 1.8, Candida biofilm 8, DAT uptake mod 1.5, TNAP act DEA 1, D1 allo mod 0.9 and HePTP inh 6.
O=C1NC(=S)S/C1=C/c1cc(I)c(O)c(I)c1 was read as HePTP inh 101*.
`CCCc1cc(-c2[nH]ncc2-c2ccc3c(c2)OCCCO3)c(O)cc1OC` gave Candida biofilm 0 and DAT uptake mod 0.77.
CCOC(=O)Cc1csc(NC(=O)c2c(-c3c(F)cccc3Cl)noc2C)n1 was read as PLAP activator 1.4, Candida biofilm 9, DAT uptake mod 4.3*, TNAP act DEA 0.9, D1 allo mod -0.7 and HePTP inh 6.
`COc1cc(C2N(c3ccccn3)C(=O)C3CCCN32)cc(OC)c1OC` (stereo not drawn) gave PLAP activator 1, Candida biofilm 5, DAT uptake mod -7.9*, TNAP act DEA 0.9, D1 allo mod -0.37 and HePTP inh 0.
`COc1ccc(N2CC(O)=C(c3nc(C)cs3)C2=N)cc1` gave PLAP activator 2*, Candida biofilm 6, DAT uptake mod 0.093, TNAP act DEA 0.9 and HePTP inh 8.
For COc1cccc(OC)c1C(=O)NNC(=O)c1cccc(COc2ccc3c(c2)CCC3)c1 the results were PLAP activator 2*.
